Most compounds without a hit are left out; they make up all but 1.6% or so of the library.
KCNQ2 pot – KCNQ2 (rat) channel potentiation | 310,000 compounds, 0.54% hits | B-score at 10 µM | CHO-K1 KCNQ2, FluxOR thallium flux fluorescence; active compounds read high | AID 2239 | O88943;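 active = fluorescence ratio B-score at least 3 SD of library B-scores, with initial fluorescence B-score within 3 of them, cut at about 5.3 in these data; same plate scores as AID 2156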;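 note: B-score of peak minus minimum over baseline fluorescence ratio after K+ and Tl+ stimulus; positive B-score means potentiation of KCNQ2 with more thallium influx and brighter signal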
KCNQ2 inh – KCNQ2 (rat) channel inhibition; O88943; CHO-K1 KCNQ2, FluxOR thallium flux, 20 min; active compounds read low; B-score at 10 µM; 310,000 compounds, 1.1% hits;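 active = fluorescence ratio B-score at most minus 3 library SDs, with starting brightness B-score within 2 library SDs, cut at about -5.5 in these data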
KCNQ2 block conf – confirmation of rat KCNQ2 potassium channel inhibitors; shares compounds with KCNQ2 inh; KCNQ2-expressing cells, thallium flux, inhibition; active compounds read low; activity change, negative = inhibition, % at 10 µM; 1,000 compounds, 57% hits; AID 493025
KCNQ1 spec – KCNQ2 inhibitor that also affects human KCNQ1 channel; shares compounds with KCNQ2 inh; KCNQ1-expressing cells, FluxOR thallium flux fluorescence; active compounds read low; activity change, negative = inhibition, % at 10 µM; 1,000 compounds, 15% hits; AID 493026;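 active = activity change at least 3 SD of negative controls below their mean in both duplicate wells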;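 note: CHO cells stably transfected with KCNQ1 and depolarized by potassium stimulus; peak minus minimum fluorescence over baseline after thallium addition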
Target sequence (P51787 whole entry, looked up): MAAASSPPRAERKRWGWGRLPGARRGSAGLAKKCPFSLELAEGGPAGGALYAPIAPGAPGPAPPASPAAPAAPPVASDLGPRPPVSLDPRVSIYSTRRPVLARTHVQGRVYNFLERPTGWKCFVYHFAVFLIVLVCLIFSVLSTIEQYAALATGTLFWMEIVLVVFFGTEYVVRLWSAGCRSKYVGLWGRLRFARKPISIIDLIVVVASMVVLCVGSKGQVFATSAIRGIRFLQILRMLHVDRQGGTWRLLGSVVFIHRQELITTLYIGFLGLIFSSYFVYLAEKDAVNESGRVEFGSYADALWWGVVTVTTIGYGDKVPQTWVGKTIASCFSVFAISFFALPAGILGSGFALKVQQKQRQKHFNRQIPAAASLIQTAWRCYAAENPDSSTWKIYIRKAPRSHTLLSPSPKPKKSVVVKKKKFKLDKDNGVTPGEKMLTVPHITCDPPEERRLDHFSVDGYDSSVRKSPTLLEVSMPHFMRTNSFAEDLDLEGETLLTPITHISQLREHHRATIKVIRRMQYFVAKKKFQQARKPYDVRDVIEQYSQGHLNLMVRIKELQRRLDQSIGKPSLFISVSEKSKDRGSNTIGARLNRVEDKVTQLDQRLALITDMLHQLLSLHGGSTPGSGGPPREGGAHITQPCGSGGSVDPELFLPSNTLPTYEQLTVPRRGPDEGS
CHO Tl ctr – counter-screen for KCNQ2 inhibitors: effect in parental CHO cells; shares compounds with KCNQ2 inh; thallium flux counter-screen; active compounds read low; activity change, % at 10 µM; 1,000 compounds, 14% hits; AID 493029
KCNQ2 patch conf – confirmation of rat KCNQ2 potassium channel inhibitors; calls only at 10 µM; 550 compounds, 49% hits; KCNQ2-expressing cells, automated patch clamp current; shares compounds with KCNQ2 inh
Numbers stand for hits; – = inactive; · = not tested or not shown; + = active, no number. Unless noted, the rule behind the calls is not given here.

SMILES	KCNQ2 pot	KCNQ2 inh	KCNQ2 block conf	KCNQ1 spec	CHO Tl ctr	KCNQ2 patch conf
COc1cc(NC(=O)c2ccccc2Cl)ccc1NC(=O)c1cccs1	–	–	·	·	·	·
CNC(=O)CSCc1cnn(-c2ccccc2)c1-n1cccc1	–	–	·	·	·	·
CC(=O)N1SC(N)=NC1c1ccccc1 (centres undefined)	–	–	·	·	·	·
O=C(CCc1ccc(S(=O)(=O)NCc2ccccc2)cc1)NCc1cccnc1	–	–	·	·	·	·
CSc1ccccc1NC(=O)CCn1c(=O)sc2ccccc21	·	–	·	·	·	·
COc1cc(/C=C2\SC(=S)N(CCC(=O)NCCc3ccccc3)C2=O)cc(OC)c1OC	·	–	·	·	·	·
COc1cc(NC(=O)c2cc3nc(-c4ccccc4)cc(-c4ccccc4)n3n2)cc(OC)c1OC	–	-7.1	–	–	–	·
COc1ccccc1CNC(=O)c1ccccc1OCc1ccc(F)cc1	·	–	·	·	·	·
Cc1cccc(-n2nnnc2SCc2csc(-c3ccccc3)n2)c1	–	-7.2	-32%	–	–	+
CN1/C(=C\C(=S)NC(=O)c2ccc([N+](=O)[O-])cc2)C(C)(C)c2ccccc21	·	–	·	·	·	·
Cc1ccc(CC(=O)O/N=C(\N)Cc2ccc([N+](=O)[O-])cc2)cc1	·	–	·	·	·	·
COc1ccc(-c2cc(C(=O)N3CCOCC3)c3cc(C)ccc3n2)cc1	–	-7.23	-31.0%	–	–	+
CCCc1cc(=O)oc2cc3occ(C)c3cc12	–	–	·	·	·	·
Cc1cccc(OCc2ccc(C(=O)Nc3cc(C)on3)o2)c1	–	–	·	·	·	·
O=C(O)C1CCCCC1C(=O)Nc1nc(-c2ccc(Cl)s2)cs1 (centres undefined)	–	–	·	·	·	·
CC1CCc2c(sc3ncnc(SCC(=O)c4ccccc4)c23)C1 (centres undefined)	–	–	·	·	·	·
COc1cccc(C(=O)NC(=S)Nc2ccccc2N2CCOCC2)c1	–	-8.7	-29%	–	–	+
O=C(NCC1COc2ccccc2O1)c1cccs1 (centres undefined)	·	–	·	·	·	·
COCCn1c(-c2ccc3ccccc3c2)nc2c1c(=O)[nH]c(=O)n2CC(C)C	·	–	·	·	·	·
Cc1nn(-c2ccccc2)c(Cl)c1/C=N/NS(=O)(=O)c1ccc(Br)cc1	·	–	·	·	·	·
C[C@@H]1CC[C@@]2(O[C@H](CCO)C[C@@H](O)[C@@H]2O)O1	–	–	·	·	·	·
CC(C)NS(=O)(=O)c1ccc(CCC(=O)NCc2ccccn2)cc1	–	–	·	·	·	·
CN(c1ccccc1C(=O)Nc1cccc(Br)c1)S(=O)(=O)c1ccccc1	–	-6.7	–	–	–	·
COc1ccc(-c2nc3ccc(C)cn3c2NCc2ccccc2)cc1SC1CCCCC1	–	–	·	·	·	·
CCOC(=O)N1CCC(NC(=O)c2cc(C(=O)Nc3ccc(F)cc3F)ccc2CO)CC1	–	–	·	·	·	·
SMILES	KCNQ2 pot	KCNQ2 inh	KCNQ2 block conf	KCNQ1 spec	CHO Tl ctr	KCNQ2 patch conf
Cc1cc2ccccc2n1CCNC(=O)Cc1ccccc1	·	–	·	·	·	·
O=C(c1cc2ccccn2n1)N1CCN(c2ccccn2)CC1	–	–	·	·	·	·
CCc1ccc(-c2nc(CN3CCCC(C(=O)O)C3)c(C)o2)cc1 (centres undefined)	·	–	·	·	·	·
COc1ccc(OCc2nnc(SCC(=O)c3c(N)n(C)c(=O)n(C)c3=O)n2-c2ccccc2F)cc1	–	–	·	·	·	·
O=C(N/N=C/c1cc(Br)c(O)c(Br)c1)c1cc2c(ccc3ccccc32)o1	–	-10.7	-53.0%	-49.5%	-54.5%	–
Cc1ccc(N2C(=O)N(CC(=O)NCc3ccccc3Cl)C(=O)C2C)cc1 (centres undefined)	–	-6.6	-28%	–	–	+
CC1=C(C(N)=O)C(c2cccs2)n2ncnc2N1 (centres undefined)	·	–	·	·	·	·
c1ccc2c(c1)ncn2-c1ncnc2sc3c(c12)CCCC3	–	–	·	·	·	·
CCOc1cc(CNc2cccc3ccccc23)cc(Br)c1OCC(=O)NC(C)(C)C	–	-6.85	–	–	–	·
Cn1c(NCc2cccc(Br)c2)nc2ccccc21	–	-9	-34%	-28%	-22%	+
COc1ccc(NC(=O)C2CCN(C(=O)NC3CCCCC3)CC2)c(OC)c1	–	–	·	·	·	·
COc1cccc(NC(=O)c2cc3ccccc3o/c2=N\O)c1	·	–	·	·	·	·
C=CCn1c(COc2ccc(Cl)cc2)nnc1SCC(=O)N/N=C/c1cccc(O)c1	–	–	·	·	·	·
Cc1nc(Nc2ccc3c(c2)OCCO3)c2oc3ccccc3c2n1	–	-8.05	-31.5%	-28.0%	–	–
COCC(C)NC(C(=O)Nc1ccc(C)c(Cl)c1)c1ccccc1 (centres undefined)	–	-6.77	–	–	–	·
